This passage reports neurite formation score results from the supplement of paper PMC8047044.

Where a name gives a salt, the structure may show the parent alone.

For the experiment, the system named is Neuro-2a. Briefly: neurite formation score, plate-normalized to DMSO control mean 5.04 (score (0-8 scale)); higher = more or longer neurites. The note with it: 1 µM. As to the method: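 Neuro-2a mouse neuroblastoma cells in PLL-coated 96-well plates were pre-treated for 1 h in DMEM(+) with each kinase inhibitor at 1 µM, then switched to serum-free DMEM(-) with inhibitor to induce neurite outgrowth and fixed about 2-3 h later. Three blinded observers scored neurite formation from 0 (no neurites) to 8 (long neurites on almost all cells).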
Take `C[C@@H](Oc1cc(-n2cnc3ccc(CN4CCN(C)CC4)cc32)sc1C(N)=O)c1ccccc1C(F)(F)F`: the neurite formation score is 4.29.
The value for `CN1CCN(c2ccc(C(=O)Nc3n[nH]c4ccc(Cc5cc(F)cc(F)c5)cc34)c(NC3CCOCC3)c2)CC1` [Entrectinib] was 2.54; that for `COc1cc2ncc(-c3ccccc3)nc2cc1OC` [Tyrphostin AG 1296] was 5.24.
The value for `Cc1cnc(Nc2ccc(OCCN3CCCC3)cc2)nc1Nc1cccc(S(=O)(=O)NC(C)(C)C)c1` was 4.69; that for `CCCNC(=O)Nc1ccc(Oc2ncnc3cc(OC)c(OC)cc23)cc1Cl` was 5.57; that for `O=c1cc(N2CCOCC2)oc2c(-c3ccccc3)cccc12` was 5.24.
The value for `CCCCOc1c(C(=O)c2c(F)cc(C)cc2F)c[nH]c2nncc1-2` was 5.29; that for `N#CCNC(=O)c1ccc(-c2ccnc(Nc3ccc(N4CCOCC4)cc3)n2)cc1` [CYT387 sulfate salt] was 4.69; that for `CCCCCCCCCCCCCC(=O)OC[C@H](CO)OC(=O)CCCCCCCCCCCCC` [1,2-Dimyristoyl-sn-glycerol] was 4.88.
`Fc1cc(-c2cccc3ncc(-c4cnn(C5CCNCC5)c4)nc23)cc(F)c1CN1CCOCC1`: the neurite formation score is 4.47.
Next, `N=C(N)NCCC(=O)O` [3-Guanidinopropionic Acid]: 5.21; `Oc1ccc2ccccc2c1SSc1c(O)ccc2ccccc12`: 3.88.
`CCC(=O)Nc1cccc(Oc2nc(Nc3ccc(N4CCN(C)CC4)cc3OC)ncc2Cl)c1` displayed a neurite formation score of 5.63.
`O=C(O)c1ccc(Nc2ncc3c(n2)-c2ccc(Cl)cc2C(c2c(F)cccc2F)=NC3)cc1` had a neurite formation score of 3.47.
Next, `C=CC(=O)Nc1ccc2ncnc(Nc3ccc(OCc4cccc(F)c4)c(Cl)c3)c2c1`: 4.24; `C[C@H](NC(=O)/C(C#N)=C/c1cccc(Br)n1)c1ccccc1`: 4.36; `Cc1cc(Nc2cc(N3CCN(C)CC3)nc(/C=C/c3ccccc3)n2)n[nH]1`: 3.02.
Next, `COc1cc2ncnc(Nc3ccc(O)c(Br)c3)c2cc1OC`: 4.47.
Next, `CC(C)(C)c1nc2c3cc[nH]c(=O)c3c3cc(F)ccc3c2[nH]1` [Pyridone 6]: 3.69.
In turn, `COc1cc2nccc(Oc3ccc(NC(=O)Nc4ccc(F)cc4F)c(F)c3)c2cc1OC` returned a neurite formation score of 5.24.
As for `CO[C@H]1C[C@@H]2CC[C@@H](C)[C@@](O)(O2)C(=O)C(=O)N2CCCC[C@H]2C(=O)O[C@H]([C@H](C)C[C@@H]2CC[C@@H](OC(=O)C(C)(CO)CO)[C@H](OC)C2)CC(=O)[C@H](C)/C=C(\C)[C@@H](O)[C@@H](OC)C(=O)[C@H](C)C[C@H](C)/C=C/C=C/C=C/1C` [Temsirolimus], the neurite formation score came to 4.24.
Take `Cc1cc(Nc2ncc(Cl)c(Nc3ccccc3S(=O)(=O)C(C)C)n2)c(OC(C)C)cc1C1CCNCC1`: the neurite formation score was determined as 4.24.
Turning to `CN1CCN(c2ccc(OC(F)(F)F)c(Nc3ncc4c(n3)-c3c(c(C(N)=O)nn3CCO)CC4)c2)CC1`, the neurite formation score amounted to 4.88.
Turning to `CCOc1ccc(Nc2ccc(/C(=C3C=C/C(=[N+](/CC)Cc4cccc(S(=O)(=O)[O-])c4)C=C/3C)c3ccc(N(CC)Cc4cccc(S(=O)(=O)O)c4)cc3C)cc2)cc1` [Brilliant Blue G], the neurite formation score turned out to be 5.21.
The value for `C[C@@H]1CN(CC(=O)Nc2ccc3c(c2)Cc2cccc(-c4cc(=O)cc(N5CCOCC5)o4)c2S3)C[C@H](C)O1` was 3.9; that for `Nc1ncnc2n[nH]c(Nc3ccc(F)cc3)c12` was 4.88; that for `COc1cc2c(Oc3ccc(NC(=O)C4(C(=O)Nc5ccc(F)cc5)CC4)cc3F)ccnc2cc1OCCCN1CCOCC1` was 3.24.
Next, `FC(F)(F)c1ccc(CNc2ccc(Cc3c[nH]c4ncc(Cl)cc34)cn2)cn1` [Pexidartinib (PLX3397)]: 4.54; `Cc1cc(C)c(/C=C2\C(=O)Nc3ccccc32)[nH]1`: 5.02.
Next, `NC(=O)c1ccc(N(C(N)=O)c2c(F)cccc2F)nc1-c1ccc(F)cc1F`: 4.63; `Cc1cn(-c2cc(NC(=O)c3ccc(C)c(Nc4nccc(-c5cccnc5)n4)c3)cc(C(F)(F)F)c2)cn1` [Nilotinib monohydrochloride monohydrate]: 4.47; `COc1cc2/c(=N/c3ccc(Br)cc3F)nc[nH]c2cc1OCC1CCN(C)CC1` [Vandetanib (ZD6474)]: 4.8.
Consider `COc1ccc(-c2cc3c(C)nc(N)nc3n([C@H]3CC[C@H](OCCO)CC3)c2=O)cn1`, for which the neurite formation score turned out to be 3.96.
Next, `Cc1ccc(C(=O)Nc2ccc(CN3CCN(C)CC3)c(C(F)(F)F)c2)cc1C#Cc1cnc2cccnn12`: 1.24; `O=C(NC[C@H](O)CO)c1ccncc1Nc1ccc(I)cc1F`: 3.9.
In turn, `COc1cc2ncnc(Nc3cccc(Cl)c3)c2cc1OC` came in with a neurite formation score of 3.57.
`CCNc1nc(Nc2cc(F)c(C(=O)N3CCOCC3)cc2OC)ncc1C(F)(F)F`: the neurite formation score is 3.21.
Next, `Cc1c[nH]c(/C=C2\C(=O)Nc3ccccc32)c1CCC(=O)O`: 6.02; `Cc1cc(C)c(/C=C2\C(=O)Nc3ccccc32)[nH]1` [Semaxanib (SU5416)]: 4.54.
On to `CCOc1cc2ncc(C#N)c(Nc3ccc(F)c(Cl)c3)c2cc1NC(=O)/C=C/CN(C)C` [Pelitinib (EKB-569)], for which the neurite formation score was 3.91.
